Measurements reported in PubChem BioAssay.
Records with an inconclusive call do not appear. Calls of active or inactive are those of the source.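 Rule for the calls, unless noted: active = normalized viability below 100% at a tested concentration; inactive = the rest.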

Key:
[1] = drug combination growth inhibition, ovarian cancer – cell-based, oncology-focused library, rucaparib conditional, profiling panel (AID 1508598); details: patient-derived ovarian cancer cells, CellTiter-Glo viability, 144 h, stronger effect = lower value
[2] = viability loss in pontine glioma line – cell-based, SU-DIPG-XVII, MIPE5.0, CellTiter-Glo, qHTS, dose response (AID 1347060; cut-off not given, nearly all actives have AC50 up to about 26 µM;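 for AC50: cells exposed to compound for 48 hours before viability readout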); details: CellTiter-Glo ATP luminescence
[3] = viability loss in pontine glioma line – cell-based, SU-DIPG-XIII, MIPE4.0, CellTiter-Glo, qHTS, dose response (AID 1347061; cut-off not given, nearly all actives have AC50 up to about 37 µM;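 note: cells exposed to compound for 48 hours before readout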); details: CellTiter-Glo ATP luminescence
[4] = viability loss in pontine glioma line – cell-based, JHH-DIPG-1, MIPE4.0, CellTiter-Glo, qHTS, dose response (AID 1347062; cut-off not given, nearly all actives have AC50 up to about 27 µM;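 for AC50: cells exposed to compound for two days before readout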); details: JHH-DIPG-1 viability, CellTiter-Glo ATP luminescence
[5] = viability loss in pontine glioma line – cell-based, SU-DIPG-IV, MIPE4.0, CellTiter-Glo, qHTS, dose response (AID 1347063; cut-off not given, nearly all actives have AC50 up to about 30 µM;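 note: compound exposure lasted 48 hours before the viability readout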); details: CellTiter-Glo ATP luminescence
[6] = viability loss in pontine glioma line – cell-based, SU-DIPG-XIII, MIPE5.0, CellTiter-Glo, qHTS, dose response (AID 1347064; cut-off not given, nearly all actives have AC50 up to about 23 µM;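 for AC50: cells exposed to compound for 48 hours before the viability read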); details: CellTiter-Glo ATP luminescence
[7] = viability loss in pontine glioma line – cell-based, SU-DIPG-XXV, MIPE5.0, CellTiter-Glo, qHTS, dose response (AID 1347065; cut-off not given, nearly all actives have AC50 up to about 26 µM;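 note: cells exposed to compound for 48 hours before ATP readout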); details: CellTiter-Glo ATP luminescence
[8] = growth inhibition of DIPG cells – cell-based, MIPE4.0 library, CellTiter-Glo luminescence, qHTS (AID 1347066; cut-off not given, nearly all actives have AC50 up to about 30 µM;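 note: cells exposed to compound for 48 hours before readout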); details: SU-DIPG-VI viability, CellTiter-Glo ATP luminescence
[9] = JHH-DIPG-1 glioma cell viability, MIPE5.0 library, CellTiter-Glo luminescence, qHTS (AID 1347067; cut-off not given, nearly all actives have AC50 up to about 26 µM;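 note: cells exposed to compound for 48 hours before readout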); details: JHH-DIPG-1 glioma viability, CellTiter-Glo ATP luminescence
[10] = growth inhibition of DIPG cells – cell-based, MIPE5.0 library, qHTS (AID 1347068; cut-off not given, nearly all actives have IC50 up to about 30 µM;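 for IC50: cells exposed to compound for 48 hours before viability readout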); details: SU-DIPG-XXV viability
[11] = compounds altering HSF1 focus formation in cells – imaging, Selleck Cancer Library (AID 1347162; in the data active = plate-normalised HSF1 focus index below about 0.46); details: human cells, HSF1 nuclear foci imaging, at 10 µM; SSMD: measured here: HSF1 foci SSMD mean; cell count: measured here: cell number; plate-normalised HSF1 focus index: stronger effect = lower value
[12] = viability loss with induced miR-34 in A549 – imaging, A549 dox-inducible miR-34, nuclei and caspase counts, primary screen (AID 1347080;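 active = compounds whose cell count with miR-34 switched on is under 0.7 times the count with it off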); details: A549 miR-34 inducible, Hoechst nuclei count, 48 h
[13] = MELAS cybrid and Rieske KO viability enhancers – cell-based, MELAS cybrids, Rieske KO mouse fibroblasts, CellTiter-Glo, primary screen (AID 1508586;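 active = mean z-score across replicates of 1.96 or higher in either the MELAS or the Rieske mutant cell line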;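 note: z relative to plate mean and SD of compound and empty wells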); details: low glucose
[14] = at 0.0781 µM, OCI-P5x cells, with rucaparib 20 µM, 100% = cells with rucaparib alone
[15] = at 0.0781 µM, OCI-P5x cells, without rucaparib
[16] = at 0.313 µM, OCI-C5x cells, with rucaparib 10 µM, 100% = cells with rucaparib alone
[17] = at 0.313 µM, OCI-C5x cells, without rucaparib
[18] = at 0.313 µM, OCI-P5x cells, with rucaparib 20 µM, 100% = cells with rucaparib alone
[19] = at 0.313 µM, OCI-P5x cells, without rucaparib
[20] = at 1.25 µM, OCI-C5x cells, with rucaparib 10 µM, 100% = cells with rucaparib alone
[21] = at 1.25 µM, OCI-C5x cells, without rucaparib
[22] = at 1.25 µM, OCI-P5x cells, with rucaparib 20 µM, 100% = cells with rucaparib alone
[23] = at 1.25 µM, OCI-P5x cells, without rucaparib
[24] = at 5 µM, OCI-C5x cells, with rucaparib 10 µM, 100% = cells with rucaparib alone
[25] = at 5 µM, OCI-C5x cells, without rucaparib
[26] = at 5 µM, OCI-P5x cells, with rucaparib 20 µM, 100% = cells with rucaparib alone
[27] = at 5 µM, OCI-P5x cells, without rucaparib
[28] = stronger effect = lower value, cell number ratio, induced over uninduced
[29] = measured here: relative caspase fold change +Dox/-Dox
[30] = measured here: total cells with miR-34 induction, stronger effect = lower value
[31] = measured here: total cells without miR-34 induction
[32] = MELAS cybrid survival, CellTiter-Glo 48 h, stronger effect = higher value
[33] = Rieske KO mouse fibroblast survival, CellTiter-Glo 72 h

NC(=O)Nc1cc(-c2cccc(F)c2)sc1C(=O)N[C@H]1CCCNC1
active: viability [1, 14] 44.5% | viability [1, 15] 73.5% | viability [1, 16] 48% | viability [1, 17] 30.6% | viability [1, 18] 26% | viability [1, 19] 21.6% | viability [1, 20] 33.5% | viability [1, 21] 20% | viability [1, 22] 13.7% | viability [1, 23] 9.05% | viability [1, 24] 13% | viability [1, 25] 8.94% | viability [1, 26] 6.86% | viability [1, 27] 3.71%

CC1(C)OC2=C(C(=O)c3ccccc3C2=O)[C@H](NCc2ccccc2)[C@@H]1O
7240: cell count [11]
active: AC50 [2] 6.61 µM | AC50 [3] 5.9 µM | AC50 [4] 2.35 µM | AC50 [5] 5.9 µM | AC50 [6] 2.95 µM | AC50 [7] 3.72 µM | AC50 [8] 2.64 µM | AC50 [9] 3.32 µM | IC50 [10] 8.33 µM
0.824: SSMD [11]
inactive: plate-normalised HSF1 focus index [11] 1.05

COc1cc2c(Oc3ccc(NC(=O)C4(C(=O)Nc5ccc(F)cc5)CC4)cc3F)ccnc2cc1OCCCN1CCOCC1
1060: cell count [12, 30]
0.0525: z-score [13, 33]
inactive: fold change [12, 28] 1.06
active: AC50 [2] 2.63 µM | AC50 [3] 8.33 µM | AC50 [4] 18.7 µM | AC50 [5] 6.62 µM | AC50 [6] 3.72 µM | AC50 [7] 1.32 µM | AC50 [8] 11.8 µM | AC50 [9] 5.9 µM | IC50 [10] 3.72 µM | z-score [13, 32] 2.58
992: cell count [12, 31]
0.77: fold change [12, 29]

COc1cc2c(cc1OC)C1CC(=O)C(CC(C)C)CN1CC2 (centres undefined)
inactive: outcome [2] | outcome [3] | outcome [4] | outcome [5] | outcome [6] | outcome [7] | outcome [8] | outcome [9] | outcome [10] | fold change [12, 28] 0.996
9770: cell count [12, 30]
0.689: fold change [12, 29]
9800: cell count [12, 31]

COc1ccc(-c2cc3c(C)nc(N)nc3n(C3CCC(OCCO)CC3)c2=O)cn1 (centres undefined)
948: cell count [12, 30]
active: AC50 [2] 0.661 µM | AC50 [3] 0.418 µM | AC50 [4] 0.59 µM | AC50 [5] 0.0132 µM | AC50 [6] 0.468 µM | AC50 [7] 0.235 µM | AC50 [8] 1.18 µM | AC50 [9] 0.934 µM | IC50 [10] 1.32 µM
-2.85: z-score [13, 33]
0.958: fold change [12, 29]
inactive: fold change [12, 28] 0.719 | z-score [13, 32] 1.34
1320: cell count [12, 31]

O=C(c1ccc(C(=O)N2CCC(N3CCCC3)CC2)c(Nc2ccccc2)c1)N1CCC(N2CCCC2)CC1
inactive: outcome [2] | outcome [3] | outcome [4] | outcome [5] | outcome [6] | outcome [7] | outcome [8] | outcome [9] | outcome [10] | fold change [12, 28] 0.897 | z-score [13, 32] -0.111
8920: cell count [12, 31]
-0.294: z-score [13, 33]
1.63: fold change [12, 29]
8000: cell count [12, 30]

CN1CCC(CNc2ccc3ncc(-c4cccc(OC(F)(F)F)c4)n3n2)CC1
active: AC50 [2] 8.33 µM | AC50 [3] 18.7 µM | AC50 [4] 13.2 µM | AC50 [5] 18.7 µM | AC50 [6] 10.5 µM | AC50 [7] 5.25 µM | AC50 [8] 20.9 µM | AC50 [9] 2.63 µM | IC50 [10] 23.5 µM | viability ([1]; at 0.000305 µM, OCI-P5x cells, with rucaparib 20 µM, 100% = cells with rucaparib alone) 97.3% | viability ([1]; at 0.000305 µM, OCI-P5x cells, without rucaparib) 92.4% | viability ([1]; at 0.00122 µM, OCI-P5x cells, without rucaparib) 94.8% | viability ([1]; at 0.00488 µM, OCI-P5x cells, with rucaparib 20 µM, 100% = cells with rucaparib alone) 96.7% | viability ([1]; at 0.00488 µM, OCI-P5x cells, without rucaparib) 87.9% | viability ([1]; at 0.0195 µM, OCI-P5x cells, with rucaparib 20 µM, 100% = cells with rucaparib alone) 99.2% | viability ([1]; at 0.0195 µM, OCI-P5x cells, without rucaparib) 88% | viability [1, 14] 93.6% | viability [1, 15] 82.1% | viability [1, 18] 89.6% | viability [1, 19] 80.8% | viability [1, 21] 98% | viability [1, 22] 82.6% | viability [1, 23] 70.9% | viability [1, 26] 50.5% | viability [1, 27] 46.6%
1.66: SSMD [11]
0.583: fold change [12, 29]
inactive: fold change [12, 28] 0.872 | plate-normalised HSF1 focus index [11] 1.1 | z-score [13, 32] -0.102 | viability ([1]; at 0.000305 µM, OCI-C5x cells, with rucaparib 10 µM, 100% = cells with rucaparib alone) 112% | viability ([1]; at 0.000305 µM, OCI-C5x cells, without rucaparib) 115% | viability ([1]; at 0.00122 µM, OCI-C5x cells, with rucaparib 10 µM, 100% = cells with rucaparib alone) 110% | viability ([1]; at 0.00122 µM, OCI-C5x cells, without rucaparib) 113% | viability ([1]; at 0.00122 µM, OCI-P5x cells, with rucaparib 20 µM, 100% = cells with rucaparib alone) 100% | viability ([1]; at 0.00488 µM, OCI-C5x cells, with rucaparib 10 µM, 100% = cells with rucaparib alone) 106% | viability ([1]; at 0.00488 µM, OCI-C5x cells, without rucaparib) 106% | viability ([1]; at 0.0195 µM, OCI-C5x cells, with rucaparib 10 µM, 100% = cells with rucaparib alone) 110% | viability ([1]; at 0.0195 µM, OCI-C5x cells, without rucaparib) 114% | viability ([1]; at 0.0781 µM, OCI-C5x cells, with rucaparib 10 µM, 100% = cells with rucaparib alone) 107% | viability ([1]; at 0.0781 µM, OCI-C5x cells, without rucaparib) 109% | viability [1, 16] 110% | viability [1, 17] 104% | viability [1, 20] 130% | viability [1, 24] 123% | viability [1, 25] 115%
-1.76: z-score [13, 33]
4380: cell count [12, 30]
5020: cell count [12, 31]
7290: cell count [11]

NC(=NCCCCCCN=C(N)N=C(N)Nc1ccc(Cl)cc1)N=C(N)Nc1ccc(Cl)cc1
1620: cell count [12, 31]
1370: cell count [12, 30]
inactive: fold change [12, 28] 0.848 | z-score [13, 32] -0.252
0.439: fold change [12, 29]
active: AC50 [2] 9.34 µM | AC50 [3] 4.18 µM | AC50 [4] 14.8 µM | AC50 [5] 18.7 µM | AC50 [6] 8.33 µM | AC50 [7] 9.34 µM | AC50 [8] 13.2 µM | AC50 [9] 11.8 µM | IC50 [10] 14.8 µM
0.00983: z-score [13, 33]

CC(C)(OCc1nn(Cc2ccccc2)c2ccccc12)C(=O)O
9960: cell count [12, 31]
0.724: fold change [12, 29]
inactive: outcome [2] | outcome [3] | outcome [4] | outcome [5] | outcome [6] | outcome [7] | outcome [8] | outcome [9] | outcome [10] | fold change [12, 28] 0.935 | z-score [13, 32] -0.401
-0.561: z-score [13, 33]
9310: cell count [12, 30]
